The test system of assay [1] is Plasmodium falciparum Sir2 (PF13_0152, Sir2A). As to the kind of experiment: Plasmodium falciparum Sir2A binding compounds – biochemical, small-molecule microarray, 635 nm fluorescence, primary screen (AID 1098).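 Note: score merges spot fluorescence intensity with its signal-to-noise ratio.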 Conditions: fluorescence 635 nm, higher = more signal.
Assay [2] is described as follows: probe aDKK1 binding to arrayed compounds – biochemical, biotinylated probe, 635/667 nm fluorescence, primary screen (AID 1099).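 Note: score merges 667nm spot fluorescence with signal to noise across triplicate slides.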 Conditions: small-molecule microarray, higher = more signal.
Assay [3] can be described thus: probe aCHRDL2 binding to arrayed compounds – biochemical, biotinylated probe, 635/667 nm fluorescence, primary screen (AID 1100). The conditions noted are these: small-molecule microarray, higher = more signal.
Assay [4] can be described thus: change in splice reporter luminescence, either direction, cell-based, HEK293, spliceosome inhibition project, primary screen (AID 1101).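 Note: HEK293 cells carrying a splicing-competent luciferase reporter gene; test concentration not given here.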 The conditions noted are these: HEK293 splicing luciferase reporter, 24 h, higher = more signal, called active from +8 up or from −8 down.
Assay [5] deals with Fibroblast growth factor 10 (Homo sapiens) (UniProt O15520). As to the kind of experiment: compounds binding fibroblast growth factor 10 – biochemical, small-molecule microarray, 635 nm fluorescence, primary screen (AID 1102). The conditions noted are these: FGF10 binding, fluorescence 635 nm, higher = more signal.
Fibroblast growth factor 10 (Homo sapiens), sequence (O15520 whole entry, looked up): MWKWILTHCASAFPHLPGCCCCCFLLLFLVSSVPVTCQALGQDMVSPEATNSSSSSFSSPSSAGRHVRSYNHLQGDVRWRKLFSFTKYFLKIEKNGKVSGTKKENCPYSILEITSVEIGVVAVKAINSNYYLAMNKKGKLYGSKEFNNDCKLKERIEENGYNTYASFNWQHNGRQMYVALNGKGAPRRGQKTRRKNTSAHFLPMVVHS
The test system of assay [6] is glycogen synthase kinase-3 (GSK3A per assay name; protocol says GSK3B). The assay is described as follows: compounds binding glycogen synthase kinase-3 – biochemical, small-molecule microarray, 635 nm fluorescence, GSK3A, primary screen (AID 1103). Note: the record names both GSK3A and GSK3B. Conditions: fluorescence 635 nm, higher = more signal.
Assay [7] deals with Epidermal growth factor receptor (Homo sapiens) (UniProt P00533). The assay is described as follows: compounds binding epidermal growth factor receptor – biochemical, small-molecule microarray, 635 nm fluorescence, primary screen (AID 1104).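 Note: score merges 667 nm emission intensity with spot signal to noise over triplicate slides.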 Conditions: EGFR binding, higher = more signal.
Epidermal growth factor receptor (Homo sapiens), sequence (P00533 whole entry, looked up): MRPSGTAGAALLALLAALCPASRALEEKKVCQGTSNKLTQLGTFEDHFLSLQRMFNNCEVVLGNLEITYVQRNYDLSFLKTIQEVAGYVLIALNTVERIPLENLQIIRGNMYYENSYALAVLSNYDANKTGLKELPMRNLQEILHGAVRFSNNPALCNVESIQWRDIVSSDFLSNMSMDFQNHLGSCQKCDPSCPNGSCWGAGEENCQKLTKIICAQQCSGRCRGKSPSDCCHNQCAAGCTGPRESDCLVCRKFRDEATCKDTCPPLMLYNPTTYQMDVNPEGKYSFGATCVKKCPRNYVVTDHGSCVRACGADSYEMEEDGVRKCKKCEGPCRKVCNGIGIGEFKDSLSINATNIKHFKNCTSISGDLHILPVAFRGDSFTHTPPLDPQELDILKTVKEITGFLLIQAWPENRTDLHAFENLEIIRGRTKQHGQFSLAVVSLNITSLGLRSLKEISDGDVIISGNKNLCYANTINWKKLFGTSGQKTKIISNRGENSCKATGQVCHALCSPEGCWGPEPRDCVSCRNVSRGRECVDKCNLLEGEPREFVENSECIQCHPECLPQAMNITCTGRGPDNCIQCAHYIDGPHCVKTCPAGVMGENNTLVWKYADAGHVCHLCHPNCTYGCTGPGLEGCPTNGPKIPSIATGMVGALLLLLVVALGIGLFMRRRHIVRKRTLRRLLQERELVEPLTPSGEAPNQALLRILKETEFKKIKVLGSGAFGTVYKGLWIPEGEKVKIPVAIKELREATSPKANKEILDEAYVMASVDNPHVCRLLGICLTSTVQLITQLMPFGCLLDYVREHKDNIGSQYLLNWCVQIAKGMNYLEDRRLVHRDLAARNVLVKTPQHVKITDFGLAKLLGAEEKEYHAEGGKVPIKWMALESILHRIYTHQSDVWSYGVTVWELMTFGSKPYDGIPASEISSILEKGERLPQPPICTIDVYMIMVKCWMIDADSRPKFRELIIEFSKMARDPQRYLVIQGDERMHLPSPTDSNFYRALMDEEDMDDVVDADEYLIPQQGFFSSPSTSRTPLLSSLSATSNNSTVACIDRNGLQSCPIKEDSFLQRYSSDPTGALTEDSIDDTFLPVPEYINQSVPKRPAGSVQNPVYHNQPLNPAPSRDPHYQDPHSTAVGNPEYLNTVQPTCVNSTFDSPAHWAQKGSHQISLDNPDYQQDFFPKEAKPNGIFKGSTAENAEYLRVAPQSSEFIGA
Assay [8] addresses Follistatin-related protein 3 (Homo sapiens) (UniProt O95633). As to the kind of experiment: compounds binding follistatin-related protein 3 – biochemical, small-molecule microarray, 635 nm fluorescence, primary screen (AID 1105).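 Note: score merges emission near 667 nm and signal to noise per printed spot across three slides.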 The conditions noted are these: FSTL3 binding, higher = more signal.
For assay [9], the target named is Dickkopf-related protein 1 (Homo sapiens) (UniProt O94907). The assay is described as follows: small molecules binding DKK1 protein – biochemical, small-molecule microarray, 635 nm fluorescence scan, primary screen (AID 1106).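 Note: score merges emission near 667 nm with signal to noise over three replicate slides.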 Conditions: higher = more signal.
Dickkopf-related protein 1 (Homo sapiens), sequence (O94907 whole entry, looked up): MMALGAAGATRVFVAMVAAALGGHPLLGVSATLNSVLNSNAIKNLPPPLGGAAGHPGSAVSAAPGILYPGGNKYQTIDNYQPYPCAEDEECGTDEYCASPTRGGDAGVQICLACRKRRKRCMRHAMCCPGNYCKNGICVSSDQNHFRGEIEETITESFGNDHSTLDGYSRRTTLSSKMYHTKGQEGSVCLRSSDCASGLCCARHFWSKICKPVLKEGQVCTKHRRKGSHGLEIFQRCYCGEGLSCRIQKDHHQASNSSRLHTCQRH
Assay [10] has as its system Inhibin beta A chain (activin A). As to the kind of experiment: small molecules binding activin A – biochemical, small-molecule microarray, 635 nm fluorescence scan, primary screen (AID 1107).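 Note: mouse activin A protein probed at 4.33 µg/mL on printed slides; score merges bound-protein fluorescence near 667 nm with spot signal-to-noise.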 Conditions: INHBA, higher = more signal.
Assay [11] deals with Human papillomavirus type 1a protein E7 (residues 44-93). As to the kind of experiment: small molecules binding HPV E7 44-93 – biochemical, small-molecule microarray, residues 44-93, 635 nm fluorescence, primary screen (AID 1108).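 Note: E7 fragment applied at 1 µg/mL in TBST for 1 h at 4 C; score combines spot fluorescence with its signal to noise ratio.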 Conditions: fluorescence 635 nm, higher = more signal.
The nature of assay [12]: hepatitis C replication reporter changes, two-sided – Huh7 cells, luciferase reporter, HCV replication inhibitor project, primary screen (AID 1109).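 Note: huh7 hepatoma cells harbouring a luciferase neomycin HCV replicon reporter; luciferase luminescence as measure of HCV replicon replication; test concentration not given here.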 The conditions noted are these: Huh7 HCV replicon luciferase reporter, 48 h; higher = more signal. For orientation: Reporter assays use an easily measured gene product as a stand-in for the process of interest.
Assay [13] deals with Left-right determination factor 2 (Homo sapiens) (UniProt O00292). As to the kind of experiment: small molecules binding LEFTY2 protein – biochemical, small-molecule microarray, 635 nm fluorescence scan, primary screen (AID 1110). The conditions noted are these: higher = more signal.
Left-right determination factor 2 (Homo sapiens), sequence (O00292 whole entry, looked up): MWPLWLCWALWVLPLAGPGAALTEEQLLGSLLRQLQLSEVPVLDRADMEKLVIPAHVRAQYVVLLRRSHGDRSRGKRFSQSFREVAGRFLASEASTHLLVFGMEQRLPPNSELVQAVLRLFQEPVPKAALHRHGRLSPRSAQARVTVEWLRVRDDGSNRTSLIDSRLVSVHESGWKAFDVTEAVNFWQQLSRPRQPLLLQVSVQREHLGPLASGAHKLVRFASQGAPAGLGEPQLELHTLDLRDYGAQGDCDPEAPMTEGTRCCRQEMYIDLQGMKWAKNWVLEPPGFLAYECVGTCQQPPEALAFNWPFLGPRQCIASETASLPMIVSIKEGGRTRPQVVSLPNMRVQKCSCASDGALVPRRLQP
Assay [14] concerns the target Calmodulin-1 (Homo sapiens) (UniProt P0DP23). The assay is described as follows: small molecules binding calmodulin-1 with EGTA – biochemical, small-molecule microarray, Cy5-labelled CALM1, profiling panel (AID 1111).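 Note: labelled calmodulin applied in Tris saline Tween buffer holding calcium plus EGTA and DTT.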 Conditions: Cy5-CALM1 binding fluorescence, higher = more signal.
For assay [15] the target is unchanged. As to the kind of experiment: small molecules binding Ca-loaded calmodulin-1 – biochemical, small-molecule microarray, Cy5-labelled CALM1, plus calcium, artefact control for SMM control-protein annotation, profiling panel (AID 1112).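 Note: score merges spot fluorescence with signal to noise from triplicate slides.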 The conditions noted are these: Cy5-CALM1 binding fluorescence, higher = more signal.
Assay [16] can be described thus: probe aWnt5a binding to arrayed compounds – biochemical, biotinylated probe, 635/667 nm fluorescence, primary screen (AID 1113).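 Note: score merges 667 nm fluorescence intensity with signal-to-noise per printed feature.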 The conditions noted are these: small-molecule microarray, higher = more signal.
Assay [17] can be described thus: probe aShh binding to arrayed compounds – biochemical, biotinylated probe, 635/667 nm fluorescence, primary screen (AID 1114).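 Note: probe is biotin-labelled aShh protein from a stem cell growth factor screen; measures binding of labelled protein to compounds printed on the slide; score merges feature fluorescence at 667 nm with signal-to-noise.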 The conditions noted are these: small-molecule microarray, higher = more signal.
Assay [18] can be described thus: probe aNog binding to arrayed compounds – biochemical, biotinylated probe, 635/667 nm fluorescence, primary screen (AID 1115).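 Note: probe is biotinylated aNog protein used at 0.15 µg/mL for 1 h at 4 C; z-score combines 667 nm fluorescence of each spot with its signal to noise.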 Conditions: small-molecule microarray, higher = more signal.
In assay [19] the target is Torsin-1A-interacting protein 1 (Homo sapiens) (UniProt Q5JTV8). As to the kind of experiment: compound microarray binding of lysate hLAP1 – cell lysate, small-molecule microarray, COS7 lysate, 635/667 nm fluorescence, primary screen (AID 1116). The conditions noted are these: 635 nm fluorescence, higher = more signal.
Torsin-1A-interacting protein 1 (Homo sapiens), sequence (Q5JTV8 whole entry, looked up): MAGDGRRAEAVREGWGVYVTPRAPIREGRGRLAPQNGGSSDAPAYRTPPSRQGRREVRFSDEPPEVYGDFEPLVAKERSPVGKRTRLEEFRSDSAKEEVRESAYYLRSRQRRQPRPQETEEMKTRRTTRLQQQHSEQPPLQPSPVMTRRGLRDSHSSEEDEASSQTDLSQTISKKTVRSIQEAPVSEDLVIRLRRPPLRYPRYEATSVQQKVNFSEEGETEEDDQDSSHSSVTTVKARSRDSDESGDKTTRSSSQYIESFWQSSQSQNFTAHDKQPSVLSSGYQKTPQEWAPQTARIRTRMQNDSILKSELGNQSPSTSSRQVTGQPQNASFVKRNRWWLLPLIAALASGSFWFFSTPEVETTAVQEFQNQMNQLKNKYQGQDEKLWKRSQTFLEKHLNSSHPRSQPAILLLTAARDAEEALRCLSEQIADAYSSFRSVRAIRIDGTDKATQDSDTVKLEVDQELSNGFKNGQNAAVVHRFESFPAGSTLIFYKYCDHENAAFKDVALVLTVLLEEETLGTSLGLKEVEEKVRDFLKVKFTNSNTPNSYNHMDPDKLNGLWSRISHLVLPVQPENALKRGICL
Assay [20] has as its target Alpha-bungarotoxin (Bungarus multicinctus) (UniProt P60615). As to the kind of experiment: compounds binding labelled alpha-BTX control protein – biochemical, small-molecule microarray, Alexa647 label, 635/667 nm fluorescence, artefact control for SMM control protein annotation, profiling panel (AID 1117). The conditions noted are these: alpha-BTX-A647 binding fluorescence, higher = more signal.

Each structure is given as a SMILES string. Active and inactive are the calls of the source.

Follistatin-related protein 3 (Homo sapiens), sequence (O95633 whole entry, looked up): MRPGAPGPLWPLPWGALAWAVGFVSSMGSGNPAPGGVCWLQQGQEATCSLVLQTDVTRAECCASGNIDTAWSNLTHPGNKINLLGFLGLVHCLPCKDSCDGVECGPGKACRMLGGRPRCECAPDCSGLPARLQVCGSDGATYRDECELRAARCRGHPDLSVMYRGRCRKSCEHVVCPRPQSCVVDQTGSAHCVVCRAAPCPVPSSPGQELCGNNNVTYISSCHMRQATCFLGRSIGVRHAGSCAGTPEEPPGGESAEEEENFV
Alpha-bungarotoxin (Bungarus multicinctus), sequence (P60615 whole entry, looked up): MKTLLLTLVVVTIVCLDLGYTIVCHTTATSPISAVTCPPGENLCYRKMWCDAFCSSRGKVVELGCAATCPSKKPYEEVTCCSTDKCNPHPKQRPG

As to `COc1ccc(C(=O)Nc2cccc(CN3C(=O)[C@@]4(O[C@@H](CCO)[C@H]([Si](C)(C)c5ccc(OC)cc5)[C@H]4C)c4ccccc43)c2)cc1`, the composite z-score in [1] was 0.775; in [2], 0.481; in [3], 0.666; in [5], 0.0414; in assay [6], 0.2; in assay [7], -0.121. Besides, the composite z-score in [8] was 0.131; in assay [9] it was 0.19; in [10], 1.49; in assay [11], 0.721; in assay [13], -0.0057; in assay [14], 1.08. Moreover, the composite z-score in assay [15] was 1.03; in assay [16] it was -0.0721; in assay [17], -0.0146; in assay [18], 0.0043; in assay [19], 0.0777; in assay [20], 0.689. Moreover, the z-score in [4] is 1.92 (inactive); in assay [12], -5.15.

With `[N-]=[N+]=NCc1ccccc1C[C@@]1(C(=O)O)N=C(c2ccc(OCCCO)cc2)O[C@@H]1c1ccccc1`, the composite z-score is 1.31 in assay [1]; 0.884 in [2]; 1.24 in assay [3]; -0.0995 in assay [5]; -0.374 in assay [6]; -0.906 in assay [7]. The composite z-score in assay [8] is -0.879; in assay [9], -1.09; in assay [10], 0.738; in assay [11], 0.566; in assay [13], -0.404; in assay [14] it was 2.13. Moreover, the composite z-score in assay [15] was 1.36; in [16], -0.0799; in assay [17], 0.0469; in assay [18] it was 0.767; in assay [19], 1.75; in assay [20], 1.09. The z-score in [4] was -0.618 (inactive); in assay [12], -0.616.

`O=C1O[C@H](c2ccccc2)[C@H](c2ccccc2)N2[C@H]1[C@@H](C(=O)Nc1nc3ccccc3s1)[C@]1(C(=O)Nc3ccc(C#CCCO)cc31)[C@H]2c1ccccc1OCCO`: the composite z-score in assay [1] was found to be 1.35; in [2] it was 0.676; in assay [3], 0.784; in [5], 0.545; in assay [6], 1.31; in [7], 0.289. For the same compound, the composite z-score is 0.892 in assay [8]; 0.328 in [9]; 0.793 in [10]; 0.793 in [11]; 0.537 in [13]; 1.74 in assay [14]. The composite z-score came out at 0.439 in assay [15]; 0.0849 in assay [16]; 0.355 in [17]; 1.3 in assay [18]; 1.26 in [19]; 1.97 in [20]. The z-score in assay [4] is -0.0121 (inactive); in assay [12], -1.79.

Consider `CCCCC(=C=CC[C@@H](O)c1ccc(OCCO)cc1)C[C@@H](O)c1cc(Cl)cc(Cl)c1O`, for which the composite z-score in assay [1] was 0.157; in [2] it was 0.279; in assay [3] it was 0.577; in assay [5], 0.697; in assay [6], -0.167; in assay [7], -0.723. The composite z-score in assay [8] is -0.0492; in assay [9], -0.344; in assay [10] it was 0.588; in assay [11], -0.258; in assay [13], -0.0836; in assay [14] it was 0.863. Further, the composite z-score in [15] was 0.83; in [16] it was -0.124; in [17] it was -0.221; in [18], 0.342; in assay [19] it was 0.497; in assay [20], 0.166. Further, the z-score was -2 (inactive) in assay [4] and -1.99 in assay [12].

With `C=CC[C@@H](OC(=O)Nc1ccc(SC)cc1)c1ccc(OCCO)cc1`, the composite z-score in [1] is 1.28; in assay [2], 0.271; in [3], 1.29; in assay [5] it was 0.0292; in [6], -0.381; in assay [7], -1.4. The composite z-score is -0.805 in assay [8]; -1.42 in [9]; -0.148 in [10]; -0.318 in assay [11]; -0.952 in [13]; -0.0326 in [14]. For the same compound, the composite z-score is 0.835 in assay [15]; -0.208 in [16]; 0.358 in assay [17]; 0.133 in [18]; 1.01 in assay [19]; -0.68 in [20]. Also, the z-score in [4] was -1.83 (inactive); in [12] it was 2.1.

Regarding `CC(C)CCC[C@@H](C)[C@H]1CC[C@@]2(C)C3=C(CC[C@]12C)[C@@]1(C)CC[C@H](OC(=O)CCl)C(C)(C)C1CC3` (stereo not given in full), the composite z-score in assay [1] was 0.346; in assay [2], -0.0827; in assay [3] it was -0.49; in assay [5], 0.471; in assay [6] it was 0.684; in assay [7], 0.372. The composite z-score in assay [8] was 0.675; in assay [9], 0.604; in assay [10], 0.0773; in assay [11] it was 0.637; in assay [13], 0.448; in assay [14], -0.0581. Also, the composite z-score is -0.552 in assay [15]; 0.0115 in [16]; -0.424 in assay [17]; 0.0983 in assay [18]; 0.247 in [19]; 0.587 in assay [20]. Further, the z-score in [4] is 0.0767 (inactive); in assay [12], -0.143.

For `C=C(COC)C(=O)CC[C@H](OC(=O)c1cccnc1)c1cccc(OCCO)c1`, the composite z-score in assay [1] worked out at 0.935; in assay [2] it was 0.706; in [3], 0.169; in assay [5], 1.09; in assay [6], 0.538; in assay [7], 0.041. For the same compound, the composite z-score was 0.431 in assay [8]; 0.994 in assay [9]; 1.23 in assay [10]; -0.298 in assay [11]; 0.203 in assay [13]; -0.638 in assay [14]. Further, the composite z-score was -0.282 in assay [15]; 0.506 in assay [16]; 0.841 in [17]; 0.958 in [18]; 1.49 in assay [19]; -0.923 in [20]. Further, the results for the z-score in assay [4] and in [12] were -0.686 (inactive) and -0.87, respectively.

`CO[C@H]1O[C@H](CO)[C@@H](OC(=O)Nc2ccccc2)[C@H](OC(=O)Nc2ccc3c(c2)OCO3)[C@H]1OC(=O)Nc1ccc2c(c1)OCO2`: the composite z-score is 1.59 in [1]; 0.666 in assay [2]; 0.757 in assay [3]; 0.729 in assay [5]; 0.741 in assay [6]; -0.242 in assay [7]. The composite z-score in assay [8] stood at 0.292; in assay [9], 0.0894; in assay [10], 0.798; in assay [11], 0.538; in assay [13] it was 0.452; in assay [14] it was 1.65. Also, the composite z-score in [15] is -0.617; in [16], 0.0973; in assay [17] it was 0.0898; in assay [18], 1.19; in assay [19], 1.51; in assay [20] it was 0.485. Besides, the z-score in assay [4] is -0.618 (inactive); in [12] it was -1.04.

For the origin of these results see PubChem BioAssay.
